Usually AC50 stands for the concentration giving half of the maximal activity seen.

The target in experiment [1] is CCAAT/enhancer-binding protein beta (Homo sapiens) (UniProt P17676). The experiment is described as follows: ATG_C_EBP_CIS: Attagene CIS-FACTORIAL HepG2 Assay for human CCAAT/Enhancer Binding Protein (C/EBP) beta (AID 2282927). To be noted: HepG2 Attagene cis-factorial transcription factor reporter; actives raise or lower the signal. Put shortly:
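Chemical-treated HepG2 cells (24 h) bearing cis-regulated reporter constructs were processed for total RNA, then reverse transcription, PCR amplification, fluorescent primer extension and fragment analysis; gain- and loss-of-signal were fitted against DMSO.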

Experiment [2] is described as follows: ATG_DR4_LXR_CIS: Attagene CIS-FACTORIAL HepG2 Assay for human Liver X Receptor (LXR), DR4 submotif (AID 2282929). To be noted: HepG2 Attagene DR4 cis-reporter, mRNA transcription; actives raise or lower the signal. Put shortly: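 HepG2 cells transiently transfected with cis-promoter-driven multiplexed reporter units (DR4 element) were dosed for 24 h. Reporter mRNA was quantified by RT-PCR, fluorescent primer extension, HpaI digestion and capillary electrophoresis; bidirectional fitting versus DMSO baseline.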

Experiment [3] can be described thus: ATG_AP_2_CIS: Attagene CIS-FACTORIAL HepG2 Assay for human Activator Protein 2 (AP-2) (AID 2282932). To be noted: HepG2 AP-2 cis-reporter, Attagene transcription factor profiling; actives raise or lower the signal. The method in brief:
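Assay in transfected HepG2 with promoter-regulated reporters, 24 h incubation after dosing. Signal is reporter mRNA fluorescence (RT-PCR, capillary electrophoresis), analysed for both increases and decreases relative to DMSO controls.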

Experiment [4] concerns the target Transcription factor E2F1 (Homo sapiens) (UniProt Q01094). The experiment is described as follows: ATG_E2F_CIS: Attagene CIS-FACTORIAL HepG2 Assay for human E2F Transcription Factor 1 (AID 2282935). To be noted: HepG2 Attagene cis-reporter, E2F reporter RNA transcripts; actives raise or lower the signal. The method in brief:
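In this cis-factorial format, endogenous factor activity drives transfected reporters in HepG2; transcripts collected at 24 h are quantified by fluorescence after RT-PCR and capillary separation.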

The nature of experiment [5]: ATG_E_Box_CIS: Attagene CIS-FACTORIAL HepG2 Assay for human Enhancer Box (E-box) (AID 2282936). To be noted: HepG2 E-box cis-reporter transcription, actives raise or lower the signal. Put shortly: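 Measured 24 h post-dosing in HepG2 cells transfected with multiple cis-regulated reporter units, signal being reporter mRNA induction detected by fluorescent RT-PCR with capillary electrophoresis; gain or loss fitted against DMSO.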

Experiment [6] can be described thus: ATG_M_19_CIS: Attagene CIS-FACTORIAL HepG2 Assay for M19 Transcription Factor (Internal Marker) (AID 2282939). To be noted: HepG2 Attagene CIS-FACTORIAL M19 internal marker reporter; actives raise or lower the signal. The method in brief: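 Following a 24 h exposure, RNA from transfected HepG2 cells was reverse-transcribed, PCR-amplified with reporter-specific primers, end-labelled with 6-FAM and HpaI-digested before capillary separation. Values represent gain or loss versus DMSO.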

Experiment [7] can be described thus: ATG_GLI_CIS: Attagene CIS-FACTORIAL HepG2 Assay for human Zinc Finger Protein GLI1 (AID 2282945). To be noted: HepG2, Attagene cis-factorial reporter mRNA, GLI element; actives raise or lower the signal. The method in brief: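 HepG2 cells transiently transfected with cis-promoter multiplexed reporter units report endogenous transcription factor activity. After 24 h chemical exposure, reporter mRNA was quantified by RT-PCR, 6-FAM labelling, HpaI digestion and capillary electrophoresis, with bidirectional fitting against DMSO.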

Experiment [8] is described as follows: ATG_ISRE_CIS: Attagene CIS-FACTORIAL HepG2 Assay for human Interferon Regulatory Factor 1 (IRF1) binding to an Interferon-Stimulated Response Element (ISRE) (AID 2282948). To be noted: HepG2 ISRE cis-reporter (Attagene), mRNA transcription readout; actives raise or lower the signal. The method in brief: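 Read-out: fluorescent RT-PCR products resolved by capillary electrophoresis, reporting endogenous transcription factor activity via ISRE-driven reporter mRNA in transfected HepG2 cells dosed for 24 h; gain or loss fitted relative to DMSO.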

Experiment [9] is described as follows: ATG_M_32_CIS: Attagene CIS-FACTORIAL HepG2 Assay for M32 Transcription Factor (Internal Marker) (AID 2282949).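 Further: background control marker of the multiplexed CIS panel rather than a real target.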 To be noted: HepG2 Attagene cis-factorial M32 reporter, mRNA; actives raise or lower the signal. Put shortly:
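Using DMSO as baseline, bidirectional curve fits were applied to reporter mRNA signals. These came from transiently transfected HepG2 cells exposed for 24 h, with RNA analysed by RT-PCR, FAM primer extension, HpaI digestion and CE.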

Experiment [10] concerns the target Hepatocyte nuclear factor 6 (Homo sapiens) (UniProt Q9UBC0). The experiment can be described thus: ATG_HNF6_CIS: Attagene CIS-FACTORIAL HepG2 Assay for human Hepatocyte Nuclear Factor 6 (HNF6) (AID 2282952). To be noted: HepG2 Attagene cis-factorial HNF6 reporter transcription; actives raise or lower the signal. Put shortly:
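Using cis-element reporters in HepG2 liver cells, the assay tracks endogenous factor-driven transcription 24 h post-dosing. Signal comes from 6-FAM-labelled, HpaI-digested RT-PCR fragments, with gain or loss scored against DMSO.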

Experiment [11] deals with Heat shock factor protein 1 (Homo sapiens) (UniProt Q00613). The experiment is described as follows: ATG_HSE_CIS: Attagene CIS-FACTORIAL HepG2 Assay for human Heat Shock Transcription Factor 1 (HSE) (AID 2282953). To be noted: HepG2 HSE cis-reporter, Attagene RNA transcription; actives raise or lower the signal. Put shortly: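 After a 24 h incubation with test chemical, transfected HepG2 cells were harvested for RNA; reporter transcripts were measured by RT-PCR and capillary electrophoresis. Values reflect gain or loss of signal relative to DMSO.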
Heat shock factor protein 1 (Homo sapiens), sequence (Q00613 whole entry, looked up): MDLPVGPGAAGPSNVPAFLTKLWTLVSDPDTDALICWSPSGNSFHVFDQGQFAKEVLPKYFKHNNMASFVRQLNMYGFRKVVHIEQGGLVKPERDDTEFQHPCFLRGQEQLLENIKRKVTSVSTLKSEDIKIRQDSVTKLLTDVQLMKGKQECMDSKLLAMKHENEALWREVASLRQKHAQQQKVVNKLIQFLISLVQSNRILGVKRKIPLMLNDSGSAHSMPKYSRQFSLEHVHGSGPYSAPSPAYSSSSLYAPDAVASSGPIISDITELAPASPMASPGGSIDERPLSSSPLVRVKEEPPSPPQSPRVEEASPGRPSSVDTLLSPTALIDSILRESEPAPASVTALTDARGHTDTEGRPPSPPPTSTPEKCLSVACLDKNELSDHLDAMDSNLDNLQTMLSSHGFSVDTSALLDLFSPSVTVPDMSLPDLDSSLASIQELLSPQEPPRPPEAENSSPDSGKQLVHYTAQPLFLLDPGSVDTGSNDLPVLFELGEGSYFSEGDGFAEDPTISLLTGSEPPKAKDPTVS

Experiment [12] in a line: ATG_PXRE_CIS: Attagene CIS-FACTORIAL HepG2 Assay for human Pregnane X Receptor Element (PXRE) (AID 2282957). To be noted: HepG2 Attagene CIS-FACTORIAL PXRE reporter, mRNA; actives raise or lower the signal. Put shortly: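 Using HepG2 transfected with multiple reporter transcription units, endogenous factor-driven transcription was scored as reporter mRNA after 24 h exposure.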

Experiment [13] can be described thus: ATG_Sox_CIS: Attagene CIS-FACTORIAL HepG2 Assay for human SRY-box transcription factor (SOX) (AID 2282960). To be noted: HepG2 Attagene cis-factorial SOX reporter, mRNA; actives raise or lower the signal. Put shortly: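 HepG2 cells transiently transfected with cis-element-driven multiple reporter transcription units, dosed 24 h; reporter mRNA measured by RT-PCR, FAM labelling, HpaI digestion and capillary electrophoresis. Bidirectional fit versus DMSO baseline.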

Experiment [14] addresses Transcription factor Sp1 (Homo sapiens) (UniProt P08047). The experiment is described as follows: ATG_Sp1_CIS: Attagene CIS-FACTORIAL HepG2 Assay for human Specificity Protein 1 (Sp1) (AID 2282961). To be noted: HepG2 Sp1 cis-reporter transcription, actives raise or lower the signal. The method in brief: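 HepG2 cells transiently transfected with multiple reporter transcription units driven by cis-regulatory elements; Sp1-responsive reporter mRNA measured 24 h after dosing by RT-PCR and capillary electrophoresis fluorescence, fitted bidirectionally against DMSO baseline.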

Experiment [15] addresses Signal transducer and activator of transcription 3 (Homo sapiens) (UniProt P40763). The experiment can be described thus: ATG_STAT3_CIS: Attagene CIS-FACTORIAL HepG2 Assay for human Signal Transducer and Activator of Transcription 3 (STAT3) (AID 2282963). To be noted: HepG2, Attagene cis-factorial STAT3 reporter transcription; actives raise or lower the signal. Put shortly:
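Uses human liver HepG2 transiently carrying cis-regulated reporter transcription units. Following 24 h dosing, reporter mRNA induction was detected by RT-PCR and capillary electrophoresis, analysed bidirectionally versus DMSO.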

The nature of experiment [16]: ATG_TA_CIS: Attagene CIS-FACTORIAL HepG2 Assay for human TA Basal Promoter (AID 2282964). To be noted: HepG2 Attagene CIS-factorial TA basal promoter reporter; actives raise or lower the signal. Put shortly:
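Multiplexed mRNA reporter assay, HepG2, 24 h. Reporter cDNA amplified, 6-FAM primer-extended, HpaI-cut, CE-sized; DMSO = negative control and baseline.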

Experiment [17] is described as follows: ATG_TCF_b_cat_CIS: Attagene CIS-FACTORIAL HepG2 Assay for human T-Cell-Factor with beta-catenin (TCF/b-cat) (AID 2282965). To be noted: HepG2 TCF/beta-catenin cis-reporter transcription, actives raise or lower the signal. Put shortly: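 In this cis-format system, transfected HepG2 cells report endogenous transcription factor activity. Readout after 24 h exposure is reporter transcript abundance from RT-PCR and capillary electrophoresis, analysed for gain or loss of signal versus DMSO.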

Experiment [18] can be described thus: ATG_TAL_CIS: Attagene CIS-FACTORIAL HepG2 Assay for human TAL Basal Promoter (AID 2282966).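 Further: background control endpoint measuring basal TAL promoter reporter mRNA not a specific factor.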 To be noted: HepG2 Attagene cis-factorial TAL promoter reporter; actives raise or lower the signal. Put shortly:
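After 24 hours of chemical exposure, transfected HepG2 cells yielded RNA that was converted to 6-FAM-labelled, HpaI-digested reporter fragments for capillary electrophoresis. Values derive from bidirectional fitting against DMSO controls.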

Experiment [19] concerns the target X-box-binding protein 1 (Homo sapiens) (UniProt P17861). The experiment can be described thus: ATG_Xbp1_CIS: Attagene CIS-FACTORIAL HepG2 Assay for human X-box Binding Protein 1 (XBP1) (AID 2282972). To be noted: HepG2 XBP1 cis-element reporter, Attagene multiplex; actives raise or lower the signal. Put shortly:
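Read-out: fluorescent reporter mRNA fragments resolved by capillary electrophoresis after RT-PCR. Human HepG2 liver cells carried transfected cis-promoter reporter units and were exposed to chemicals for 24 hours. Gain or loss of signal fitted relative to DMSO baseline.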

Calls of active or inactive are those of the source. How the source made its calls: active means hit-call score of the fitted dose curve at least 0.9, where 1 is the maximum; inactive means score below 0.9.

Hepatocyte nuclear factor 6 (Homo sapiens), sequence (Q9UBC0 whole entry, looked up, the tested form may be a part): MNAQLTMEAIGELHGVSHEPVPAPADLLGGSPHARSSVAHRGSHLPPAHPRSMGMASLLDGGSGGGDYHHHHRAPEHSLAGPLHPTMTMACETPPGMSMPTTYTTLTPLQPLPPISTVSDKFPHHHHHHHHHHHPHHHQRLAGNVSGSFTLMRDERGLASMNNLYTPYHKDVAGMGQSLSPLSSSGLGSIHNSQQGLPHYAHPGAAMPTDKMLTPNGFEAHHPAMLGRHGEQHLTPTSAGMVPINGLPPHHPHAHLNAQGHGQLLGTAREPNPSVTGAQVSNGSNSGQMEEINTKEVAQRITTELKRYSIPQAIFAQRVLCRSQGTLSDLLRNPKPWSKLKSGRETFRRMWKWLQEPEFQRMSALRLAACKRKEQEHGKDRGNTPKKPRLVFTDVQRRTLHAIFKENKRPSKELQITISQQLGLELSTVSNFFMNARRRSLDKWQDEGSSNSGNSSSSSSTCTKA
Signal transducer and activator of transcription 3 (Homo sapiens), sequence (P40763 whole entry, looked up): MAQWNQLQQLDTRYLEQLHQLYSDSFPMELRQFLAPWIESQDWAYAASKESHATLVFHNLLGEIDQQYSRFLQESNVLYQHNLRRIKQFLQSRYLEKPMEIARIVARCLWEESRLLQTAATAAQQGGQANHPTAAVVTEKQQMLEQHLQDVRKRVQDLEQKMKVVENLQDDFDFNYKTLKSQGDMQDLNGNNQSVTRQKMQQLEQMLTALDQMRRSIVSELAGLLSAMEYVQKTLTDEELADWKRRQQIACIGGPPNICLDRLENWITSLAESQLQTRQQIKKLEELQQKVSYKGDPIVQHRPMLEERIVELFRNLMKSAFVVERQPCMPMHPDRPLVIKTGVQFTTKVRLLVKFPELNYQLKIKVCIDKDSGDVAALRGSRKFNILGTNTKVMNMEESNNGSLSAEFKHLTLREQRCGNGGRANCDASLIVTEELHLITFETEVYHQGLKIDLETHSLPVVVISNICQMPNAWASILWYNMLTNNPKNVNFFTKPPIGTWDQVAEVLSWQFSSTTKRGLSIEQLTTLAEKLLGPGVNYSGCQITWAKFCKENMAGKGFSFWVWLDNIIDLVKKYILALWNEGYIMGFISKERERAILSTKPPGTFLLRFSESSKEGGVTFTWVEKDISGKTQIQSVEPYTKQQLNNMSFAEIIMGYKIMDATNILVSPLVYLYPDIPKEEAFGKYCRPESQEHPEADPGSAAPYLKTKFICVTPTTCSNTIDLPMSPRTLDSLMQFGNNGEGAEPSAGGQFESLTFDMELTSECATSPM
X-box-binding protein 1 (Homo sapiens), sequence (P17861 whole entry, looked up, the tested form may be a part): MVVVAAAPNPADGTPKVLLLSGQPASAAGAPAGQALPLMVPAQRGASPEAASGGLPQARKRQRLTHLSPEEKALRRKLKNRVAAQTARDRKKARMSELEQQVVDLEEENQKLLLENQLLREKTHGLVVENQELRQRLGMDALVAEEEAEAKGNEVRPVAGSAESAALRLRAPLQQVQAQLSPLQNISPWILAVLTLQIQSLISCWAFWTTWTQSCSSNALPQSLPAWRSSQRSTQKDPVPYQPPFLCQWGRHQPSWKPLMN
CCAAT/enhancer-binding protein beta (Homo sapiens), sequence (P17676 whole entry, looked up, the tested form may be a part): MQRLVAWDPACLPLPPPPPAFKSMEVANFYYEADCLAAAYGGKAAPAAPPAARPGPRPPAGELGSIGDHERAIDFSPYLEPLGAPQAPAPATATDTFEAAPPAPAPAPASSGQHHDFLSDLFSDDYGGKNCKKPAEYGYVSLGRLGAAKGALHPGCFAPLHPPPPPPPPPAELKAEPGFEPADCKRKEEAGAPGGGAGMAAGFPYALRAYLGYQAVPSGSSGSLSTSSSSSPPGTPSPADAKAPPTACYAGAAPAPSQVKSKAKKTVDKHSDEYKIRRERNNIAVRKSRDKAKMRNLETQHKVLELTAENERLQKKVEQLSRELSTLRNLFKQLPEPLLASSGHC
Transcription factor E2F1 (Homo sapiens), sequence (Q01094 whole entry, looked up): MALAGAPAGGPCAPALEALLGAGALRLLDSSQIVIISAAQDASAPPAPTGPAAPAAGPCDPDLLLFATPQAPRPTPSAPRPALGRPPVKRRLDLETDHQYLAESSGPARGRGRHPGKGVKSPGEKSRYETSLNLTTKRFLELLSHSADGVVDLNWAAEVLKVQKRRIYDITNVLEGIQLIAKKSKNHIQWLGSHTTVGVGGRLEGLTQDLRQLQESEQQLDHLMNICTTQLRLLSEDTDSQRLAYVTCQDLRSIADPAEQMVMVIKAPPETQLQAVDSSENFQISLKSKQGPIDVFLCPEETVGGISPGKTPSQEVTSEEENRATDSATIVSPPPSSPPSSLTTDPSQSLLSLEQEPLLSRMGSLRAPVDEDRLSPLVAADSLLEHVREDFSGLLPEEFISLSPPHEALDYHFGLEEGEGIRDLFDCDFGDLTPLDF
Transcription factor Sp1 (Homo sapiens), sequence (P08047 whole entry, looked up): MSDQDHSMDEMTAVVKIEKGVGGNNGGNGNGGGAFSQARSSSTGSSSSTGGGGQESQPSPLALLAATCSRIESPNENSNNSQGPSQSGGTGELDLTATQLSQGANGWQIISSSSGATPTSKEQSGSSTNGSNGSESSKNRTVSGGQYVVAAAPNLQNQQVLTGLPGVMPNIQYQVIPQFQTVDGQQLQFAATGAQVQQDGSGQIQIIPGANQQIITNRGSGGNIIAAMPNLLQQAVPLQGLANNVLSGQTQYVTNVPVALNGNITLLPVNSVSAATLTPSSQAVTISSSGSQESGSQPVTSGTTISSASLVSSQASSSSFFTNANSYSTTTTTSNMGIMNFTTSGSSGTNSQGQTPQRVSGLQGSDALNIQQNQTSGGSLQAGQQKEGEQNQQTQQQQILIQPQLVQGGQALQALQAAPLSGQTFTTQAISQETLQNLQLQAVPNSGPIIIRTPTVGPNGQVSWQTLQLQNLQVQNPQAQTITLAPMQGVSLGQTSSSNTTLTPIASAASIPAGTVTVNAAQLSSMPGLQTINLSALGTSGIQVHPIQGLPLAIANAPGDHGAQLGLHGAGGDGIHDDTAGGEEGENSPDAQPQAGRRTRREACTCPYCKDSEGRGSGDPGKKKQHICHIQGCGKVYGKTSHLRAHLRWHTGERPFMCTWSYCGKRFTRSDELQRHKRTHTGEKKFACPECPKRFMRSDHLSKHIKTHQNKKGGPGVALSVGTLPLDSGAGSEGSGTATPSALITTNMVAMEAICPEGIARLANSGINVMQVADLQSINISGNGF

On to `CCN(CC)C(=S)S`, for which the result in experiment [1], in experiment [2], in [3], in experiment [4], in [5] and in experiment [6] was inactive. Moreover, the compound was classed as inactive in experiment [7], in experiment [8], in experiment [9], in experiment [10], in experiment [11] and in experiment [13]. In addition, the compound was classed as inactive in [14], in experiment [15], in experiment [16], in [17], in [18] and in experiment [19]. Besides, the AC50 in experiment [12] was 22.7 µM (active).

Turning to `C[N+](=O)[O-]`, the result in [1], in [2], in [3], in experiment [4], in experiment [5] and in experiment [6] was inactive. Besides, the result in [7], in experiment [8], in experiment [9], in experiment [10], in [11] and in [12] was inactive. For the same compound, the result in [13], in experiment [14], in [15], in experiment [16], in experiment [17] and in experiment [18] was inactive. Moreover, the result in experiment [19] was inactive.

For `CC1(C)CC(=O)CC(C)(C)N1[O]`, the outcome in experiment [1], in [2], in [3], in [4], in experiment [5] and in experiment [6] was inactive. Further, the call in experiment [7], in experiment [8], in [9], in experiment [10], in [11] and in [13] was inactive. In addition, the outcome in [14], in [15], in experiment [16], in experiment [17], in experiment [18] and in experiment [19] was inactive. The AC50 in experiment [12] is 33.2 µM (active).

Consider `ClCC(Cl)Cl`, for which the outcome in [1], in experiment [2], in [3], in experiment [4], in experiment [5] and in [6] was inactive. The compound was classed as inactive in experiment [7], in experiment [8], in experiment [9], in [10], in [11] and in experiment [12]. In addition, the result in [13], in [14], in experiment [15], in experiment [16], in [17] and in experiment [18] was inactive. For the same compound, the call in experiment [19] was inactive.

For `C=Cc1cccc(CCl)c1`, the outcome in [1], in experiment [2], in experiment [3], in [4], in experiment [5] and in experiment [6] was inactive. The call in experiment [7], in [9], in experiment [10], in experiment [11], in experiment [13] and in experiment [15] was inactive. The compound was called inactive in experiment [16], in experiment [17] and in experiment [18]. Besides, the concentration at half-maximal activity (AC50) in [8] was 100 µM (active); in experiment [12], 46.2 µM (active); in [14], 25.5 µM (active); in experiment [19], 38.5 µM (active).

These data come from PubChem BioAssay (EPA / NIEHS).
